Drawing on PubChem BioAssay (NCATS), this text covers outcome, max response and Potency for 16 compounds.

In experiment [1] the test system is CRL-7250. The experiment in a line: Cytotoxic Profiling of Annotated Libraries Using Quantitative High-Throughput Screening (AID 1296008). Further: nearly all actives have a fitted effect of over 60% in size. Further: potency means the concentration at half of the fitted maximal effect. On max response: on the % scale 0 is the no-effect control and ±100 the full control effect. As to conditions: Five cell lines viability, CellTiter-Glo ATP luminescence, 48-72 h; max response: active compounds read low. The method, boiled down: (§1)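 Cells exposed to compounds for 48 or 72 hr at 37 degrees Celsius. Viability read as ATP-coupled luminescence with CellTiter-Glo after 10 min at room temperature.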

The subject of experiment [2] is HaCat. The experiment is described as above. Conditions: Five cell lines viability, CellTiter-Glo ATP luminescence, 48-72 h; max response: active compounds read low. In short, it runs like this: as §1
For experiment [3], the system named is KB-3-1. Described as above. As to conditions: Five cell lines viability, CellTiter-Glo ATP luminescence, 48-72 h; max response: active compounds read low. In short, it runs like this:
as §1

Experiment [4] relates to NIH3T3. The experiment is described as above. As to conditions: Five cell lines viability, CellTiter-Glo ATP luminescence, 48-72 h; max response: active compounds read low. The method, boiled down: as §1
Experiment [5] has as its system HACAT. The experiment in a line: qHTS assay to identify novel small-molecules to repurpose for Merkel cell carcinoma treatment (AID 1296009). Further: nearly all actives have a fitted effect of over 60% in size. Further: potency means the concentration at half of the fitted maximal effect. As to conditions: MCC and control cell lines, CellTiter-Glo viability, 72 h; at 44.8 µM (top of the series) unless noted. The method, boiled down:
(§2)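 Cells were treated for 72 hr at 37 degree celsius with compounds in 8- or 11-point dose response. Viability was read by CellTiter-Glo luminescence, normalized to no-cell (cytotoxicity) and DMSO controls.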

In experiment [6] the test system is MCC-13. The experiment is described as above. Conditions: MCC and control cell lines, CellTiter-Glo viability, 72 h; series mostly up to 46 µM. In short, it runs like this:
as §2

The test system of experiment [7] is MCC-26. The description is as above. Conditions: MCC and control cell lines, CellTiter-Glo viability, 72 h; series mostly up to 46 µM. The method, boiled down:
as §2

Experiment [8] has as its system MKL-1. The experiment is described as above. As to conditions: MCC and control cell lines, CellTiter-Glo viability, 72 h; series mostly up to 46 µM. In short, it runs like this: as §2
Experiment [9] deals with MKL-2. The description is as above. As to conditions: MCC and control cell lines, CellTiter-Glo viability, 72 h; series mostly up to 46 µM. In short, it runs like this:
as §2

For experiment [10], the system named is UISO. The experiment is described as above. As to conditions: MCC and control cell lines, CellTiter-Glo viability, 72 h; series mostly up to 46 µM. In short, it runs like this:
as §2

In experiment [11] the test system is WaGa. The description is as above. Conditions: MCC and control cell lines, CellTiter-Glo viability, 72 h; series mostly up to 46 µM. In short, it runs like this:
as §2

Experiment [12] relates to HeLa. As to the kind of experiment: Primary qHTS to identify gynecologic anti-cancer compounds using libraries of approved drugs and bioactive compounds (AID 1345084). Further: on the % scale 0 is the no-effect control and ±100 the full control effect; nearly all actives have a fitted effect of over 55% in size. As to conditions: Gynecologic cancer cell panel viability, ATPlite luminescence, 48 h; series mostly up to 57.5 µM. The method, boiled down: (§3)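 48 h compound exposure at 37 C, 5% CO2; five-point qHTS. ATPlite luminescence readout of cell ATP.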

The subject of experiment [13] is C33A. The description is as above. As to conditions: Gynecologic cancer cell panel viability, ATPlite luminescence, 48 h; series mostly up to 57.5 µM. In short, it runs like this: as §3
The test system of experiment [14] is CAOV3. Described as above. Conditions: Gynecologic cancer cell panel viability, ATPlite luminescence, 48 h; series mostly up to 57.5 µM. The method, boiled down: as §3
For experiment [15], the system named is CASKI. Described as above. As to conditions: Gynecologic cancer cell panel viability, ATPlite luminescence, 48 h; series mostly up to 57.5 µM. In short, it runs like this: as §3
Experiment [16] has as its system Es-2. The description is as above. Conditions: Gynecologic cancer cell panel viability, ATPlite luminescence, 48 h; series mostly up to 57.5 µM. In short, it runs like this: as §3
For experiment [17], the system named is HEK293T. As to the kind of experiment: qHTS assay to identify novel small-molecules to repurpose for Merkel cell carcinoma treatment (AID 1296009). Further: nearly all actives have a fitted effect of over 60% in size. Further: potency means the concentration at half of the fitted maximal effect. Conditions: MCC and control cell lines, CellTiter-Glo viability, 72 h; at 44.8 µM (top of the series) unless noted. The method, boiled down: as §2
Experiment [18] concerns NIH3T3. Described as above. Conditions: MCC and control cell lines, CellTiter-Glo viability, 72 h; series mostly up to 44.8 µM. In short, it runs like this:
as §2

Experiment [19] has as its system W2. As to the kind of experiment: qHTS profiling for inhibitors of Plasmodium falciparum proliferation (AID 504749).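 Further: 0% = DMSO vehicle and full inhibition = artemisinin control; nearly all actives have a fitted effect of over 60% in size.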 Conditions: P. falciparum in erythrocytes, SYBR Green DNA, 72 h; series mostly up to 28.7 µM. In short, it runs like this:
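P. falciparum-infected erythrocytes (0.3% parasitemia, 2.5% hematocrit) incubated with compound 72 h at 37 C, 5% CO2. Parasite DNA detected by SYBR Green after lysis, overnight at room temperature; normalised to 0.29 uM artemisinin and DMSO.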

“And” between values parts separate entries of the source, which are not always exact repeats. Equal entries are not always repeated. Records with an inconclusive call do not appear. A number with no mark means an inactive call. The source made the active and inactive calls. The call rests on the fitted dose curve; in most records, active means well fitted curve in the direction sought with a large enough effect; inconclusive means small, poorly fitted or top-dose-only effect, or another doubt; inactive means no such curve, though single readings can be large; an effect the other way counts as inactive or inconclusive.

Take `Cc1ccc2c(c1)c1c(n2CCc2ccc(C)nc2)CCN(C)C1`: the compound was classed as inactive in experiment [1], in experiment [2] and in experiment [5]. In addition, the results for the max response in experiment [2], in experiment [3] and in experiment [4] were -15.7%, 2.15% and 1.43%, respectively. The Potency entry in experiment [6], in experiment [7], in experiment [8], in experiment [9], in experiment [10] and in experiment [11] was “inactive” each time. Moreover, the Potency entry in experiment [12] is “inactive”.

Regarding `CCCCC[C@H](O)C=C[C@H]1[C@H](O)CC(=O)[C@H]1CC=CCCCC(=O)O`, the max response in experiment [1] was 2.95%; in experiment [4] it was -18.8%. Moreover, the outcome in [2], in [3] and in experiment [5] was inactive. Moreover, the Potency result in experiment [6], in experiment [7], in experiment [13], in [14], in experiment [15] and in [16] was “inactive” in each case. The Potency entry in experiment [12] is “inactive”. Also, the Potency in experiment [9] is 16.6 µM (active).

Take `CC1(C)[C@H]2CC[C@]3(C)[C@@H](C(=O)C=C4[C@@H]5C[C@@](C)(C(=O)O)CC[C@]5(C)CC[C@]43C)[C@@]2(C)CC[C@@H]1O`: the call in [1], in [2] and in [5] was inactive. Moreover, the max response was 1.07% in experiment [3] and -8.32% in [4]. Moreover, the Potency entry in experiment [6], in experiment [7], in experiment [8], in [9], in [10] and in experiment [11] was “inactive” each time.

On to `COC1CCC(C(=O)c2ccc3nc4c(cc3c2)CCCO4)CC1` (centres undefined), for which the outcome in experiment [1], in experiment [2] and in experiment [5] was inactive. For the same compound, the values for the max response in experiment [3] and in experiment [4] were -15.4% and -7.67%, respectively. Besides, the Potency entry in experiment [6], in [7], in experiment [8], in [9] and in experiment [11] was “inactive” in each case.

For the compound `CN(C)c1ccccc1CN1CCCN(Cc2ccccc2N(C)C)C1c1ccncc1`, the result in experiment [1], in experiment [2], in experiment [3] and in experiment [5] was inactive. Moreover, the max response in [4] was -1.17%. Also, the Potency entry in [6], in [7], in experiment [8], in [9], in experiment [10] and in [11] was “inactive” in each case.

`CN(C)CCOc1ccc(-c2nc(-c3ccc4c(c3)CCC4=NO)c(-c3ccncc3)[nH]2)cc1`: the call in [1], in experiment [2] and in experiment [5] was inactive. In addition, the max response in [3] was 2.27%; in experiment [4], 1.65%. The Potency result in [6], in experiment [7] and in [10] was “inactive” in each case. Besides, in experiment [9], the Potency was 14.8 µM (active).

As for `Cc1ccc(S(=O)(=O)OCC(=O)Nc2ccc(C(=O)O)c(O)c2)cc1`, the max response is -2.75% in experiment [1] and -0.735% in experiment [4]. The call in experiment [2], in experiment [3] and in [5] was inactive. Also, the Potency result in [6], in [7], in experiment [9] and in experiment [10] was “inactive” throughout.

In the case of `O=C(O)C1=NC(C(=O)O)CC(C=CN2c3cc(O)c(OC4OC(CO)C(O)C(O)C4O)cc3CC2C(=O)O)=C1` (centres undefined), the compound was classed as inactive in [1], in [2], in experiment [5] and in experiment [17]. For the same compound, the max response in [3] was 2.69%; in [4] it was 3.64%. The Potency result in [6], in experiment [7], in experiment [8], in experiment [9], in [10] and in experiment [11] was “inactive” in each case.

As to `CCN1CCC(n2cc(CNc3cc(Cl)c4ncc(C#N)c(Nc5ccc(F)c(Cl)c5)c4c3)nn2)CC1`, the max response in [1] was -1.92% and -4.77%; in experiment [2] it was -29.2% and -4.6%; in experiment [4], 2.53%. Moreover, the Potency in experiment [3] was 18.4 µM (active). The result in experiment [4] was inactive. The Potency result in experiment [6], in experiment [7], in experiment [8], in [18], in experiment [11] and in [13] was “inactive” each time. The Potency entry in experiment [15], in [16] and in experiment [12] was “inactive” throughout.

In the case of `CCC(=C(CC)c1ccc(O)cc1)c1ccc(O)cc1`, the figures for the max response in experiment [1] and in [4] were 2.3% and -12.1%, respectively. In addition, the compound was called inactive in experiment [2] and in [5]. In addition, the Potency result in experiment [6], in [7] and in experiment [8] was “inactive” throughout.

On to `CN(C)CCOc1ccc(C(=C(CCCl)c2ccccc2)c2ccccc2)cc1`, for which the max response in experiment [1] was -7.14%; in experiment [2], -3.54%; in [3], 7.38%. Moreover, in experiment [4], the compound was called inactive. Moreover, the Potency entry in experiment [6], in [7], in [8], in experiment [9], in [18] and in experiment [10] was “inactive” throughout. Further, the Potency result in [11] is “inactive”.

For the compound `COc1cccc(OC)c1-c1cc(C(=O)NC2(C(=O)O)C3CC4CC(C3)CC2C4)nn1-c1ccnc2cc(Cl)ccc12` (centres undefined), the max response is -4.21% in experiment [1] and -12% in [2]. Moreover, the compound was classed as inactive in [3] and in experiment [4]. The Potency result in [6], in [8], in experiment [9], in [18], in experiment [10] and in experiment [11] was “inactive” throughout.

With `FC(F)(F)c1ccc(C=Cc2nc(COc3ccc(CCCCn4ccnn4)cc3)co2)cc1`, the Potency in experiment [1] is 0.0132 µM (active); in [2], 7.43 µM (active); in experiment [6], 10.5 µM (active); in experiment [8] it was 0.0235 µM (active); in [10] it was 0.0264 µM (active); in experiment [11], 0.0047 µM (active). The max response was -26.9% in experiment [3] and -14.8% in [4].

As to `COc1ccc2c(c1)CC[C@H]1[C@@H]2CC[C@]2(C)[C@@H](NCCCCCCN3C(=O)C=CC3=O)CC[C@H]12`, the max response in [1] was -3.42%; in [2], 1.55%; in experiment [3], -4.66%; in [4], -1.24%. In addition, the Potency entry in [6], in experiment [8], in experiment [9], in experiment [10] and in experiment [11] was “inactive” in each case.

As to `CN1CC(=O)N2C(Cc3c([nH]c4ccccc34)[C@H]2c2ccc3c(c2)OCO3)C1=O` (some centres undefined), the Potency entry in experiment [19], in experiment [6], in experiment [7], in [8], in [9] and in experiment [10] was “inactive” each time. In experiment [11], the Potency entry was “inactive”. For the same compound, the figures for the max response in experiment [1], in [2] and in [3] were -5.59%, 4.52% and -12.7%, respectively.

For `c1ccc(-c2oc3ncnc(NC[C@@H]4CCCO4)c3c2-c2ccccc2)cc1`, the max response in experiment [1] was -6.45%; in experiment [2] it was -3.81%. In addition, the Potency in experiment [4] is 14.6 µM (active). The Potency entry in [6], in experiment [8], in [9], in experiment [10], in experiment [11] and in experiment [13] was “inactive” in each case. For the same compound, the Potency entry in [15], in experiment [16] and in [12] was “inactive” in each case.
